SMILES strings stand for the structures. Screen size: about 360,000 compounds; about 1,800 (0.5%) were called active.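 Rule for the calls: active = mean inhibition of at least 75% with every replicate also reaching 75%; inconclusive = mean inhibition at least 75% but some replicate below; inactive = mean inhibition below 75%.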 What follows is part of a selection rich in actives, with near analogues and random picks from the rest.

The assay is described as follows: Shn3 3'UTR reporter decrease in osteoblasts – cell-based, Clone20 osteoblasts, firefly luciferase, set 2, Schnurri-3 inhibitor project, primary screen (AID 588674).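 Note: 0% = median of neutral control wells and 100% = pilot-screen positive control compound.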 As to conditions: Clone20 osteoblast Shn3 3'UTR firefly luciferase, 24 h; at 12.5 µM; hits give high values.
Turning to `Cc1nnc(N/N=C/c2ccccn2)[nH]c1=O`, the inhibition (usually the change of the read-out against control, counted positive when it falls) was 90.6% (active).

As to `CCc1nnc(NC(=O)CCN(c2ccc(C)cc2)S(=O)(=O)c2ccccc2)s1`, the inhibition is -20.5% (inactive).

For `CC(C)(CNC(=O)c1ccc(Cl)c(S(=O)(=O)N2CCc3ccccc3C2)c1)N1CCOCC1`, the inhibition is 82.5% (active).

Turning to `Cc1cc(=O)[nH]c(N/N=C/c2c(C)nn(-c3ccccc3Cl)c2Cl)n1`, the inhibition is 14.6% (inactive).

Take `CC(C)OC(=O)c1ccc(NCc2cc(O)ccc2O)cc1Cl`: the inhibition was 95.7% (active).

As to `O=C(CNCc1ccc(Cl)cc1)Nc1cccc(C(=O)O)c1`, the inhibition is -8.08% (inactive).

For `CC1(C)CC(=O)C=C(c2cccc3c2Oc2ccccc2S3)C1`, the inhibition was 22.5% (inactive).

On to `Cc1cccc(C)c1NC(=O)CN1CCN(c2ccc(F)cc2)CC1`, for which the inhibition is -13.2% (inactive).

`COc1ccc(-n2c(C)nn(CC3CC3)c2=O)cc1`: the inhibition was 0.917% (inactive).

For the compound `CC(C)C[C@H]1CNC(=S)N1C[C@H]1CCCN1C[C@H](Cc1ccc(O)cc1)N1C[C@H](Cc2ccc(O)cc2)N(CC2CCCCC2)C1=S`, the inhibition was 9.03% (inactive).

In the case of `O=C(CCCCCn1c(=S)[nH]c2cc3c(cc2c1=O)OCO3)N1CCN(c2ccc(F)cc2)CC1`, the inhibition is 8.75% (inactive).

Turning to `Cc1cccc(-n2ncc3c(=O)[nH]c(SCC(=O)Nc4cc(C)on4)nc32)c1`, the inhibition was -22.6% (inactive).

Turning to `CCOc1cc(/C=N/Nc2cc(C)nc3ccc(C)cc23)ccc1O`, the inhibition was -7.54% (inactive).

On to `Nc1nonc1-n1nnc(C(=O)N/N=C\c2ccncc2)c1CN1CCCCC1`, for which the inhibition was 10.4% (inactive).

In the case of `CCOC(=O)c1c(C)[nH]c2c1-c1ccccc1C(=O)C2=O`, the inhibition was 95.4% (active).

Turning to `CC(=O)Nc1cccc(C(=O)OCC(=O)NCc2cc(C)c(O)c(C)c2)c1`, the inhibition is -47.1% (inactive).

On to `Cc1ccc2nc(-c3ccc(Br)cc3)cn2c1`, for which the inhibition is 23.5% (inactive).

With `CCNC(=S)N1CCN(c2ncccn2)CC1`, the inhibition is -18.4% (inactive).

On to `CC(=O)CSc1nnc(CSc2ncccn2)n1C1CCCCC1`, for which the inhibition is -0.19% (inactive).

For the compound `Cc1ccc(S(=O)(=O)N(C)C)cc1NC(=O)C1Cc2ccccc2CN1C(=O)c1ccco1` (configuration not stated), the inhibition is -2.14% (inactive).

As to `COc1ccccc1C(=O)Nc1ccnn1C1CCN(C(=O)C(C)(C)C)CC1`, the inhibition is -5.61% (inactive).

For the compound `Cn1c(=O)c2c(SCC(=O)NCC3CCCO3)nc(CC(C)(C)C)nc2n(C)c1=O` (configuration not stated), the inhibition is -3.55% (inactive).

Turning to `Cc1ccc(Cc2c(-c3ccco3)nc3ccc(Cl)cn23)cc1`, the inhibition is 2.12% (inactive).

Regarding `COc1cc(NC(=S)NCc2ccc(S(N)(=O)=O)cc2)cc(OC)c1`, the inhibition was 2.83% (inactive).

Consider `O=C1/C(=C\c2ccc([N+](=O)[O-])cc2)CS(=O)(=O)C/C1=C/c1ccc([N+](=O)[O-])cc1`, for which the inhibition was 96.5% (active).

As to `Cc1ccc(S(=O)(=O)N2C[C@]3(O)C[C@@H]4C(=O)N(c5ccccc5)C(=O)[C@@H]4C[C@]3(OC(=O)NC3CC3)C2)cc1`, the inhibition was 7.81% (inactive).

As to `CC(C)(C)c1ccc(/C=C2\Oc3c(ccc(O)c3CN3CCN(CCO)CC3)C2=O)cc1`, the inhibition is 7.57% (inactive).

For the compound `CC1CN(c2nc(-c3ccccc3)nnc2-c2ccccc2)CC(C)O1` (configuration not stated), the inhibition was 21% (inactive).

For `CCOC(=O)C1=CC[C@@H](c2ccncc2)N(S(=O)(=O)c2ccc(C)cc2)C1`, the inhibition is 4.63% (inactive).

As to `COC(=O)c1c(NC(=O)c2ccc(S(=O)(=O)N3CCOCC3)cc2)sc2c1CCN(C(C)C)C2`, the inhibition is -14% (inactive).

Consider `Cn1c(=O)c2c(nc(NCCNC(=O)c3ccco3)n2Cc2ccccc2F)n(C)c1=O`, for which the inhibition was 12.8% (inactive).

Consider `Cc1ccc(C)c(N2CCN(C(=O)CCCCCn3c(=S)[nH]c4ccc(N5CCOCC5)cc4c3=O)CC2)c1`, for which the inhibition was 87.2% (active).

Turning to `Cc1cc(=O)oc2cc(OCC(=O)N3CCN(c4ccc(F)cc4)CC3)c(Cl)cc12`, the inhibition is 4.64% (inactive).

In the case of `O=C(CCS(=O)(=O)c1ccccc1)NC1CCCC1`, the inhibition was -23.2% (inactive).

For the compound `O=C1c2ccccc2[C@@H]2C[C@@H](O)[C@H](Nc3ccccc3Cl)CCN12`, the inhibition was 55.5% (inactive).

Regarding `O=C(/C=C/Sc1ncn[nH]1)c1ccc(Cl)cc1`, the inhibition was 97.7% (active).

Regarding `NS(=O)(=O)c1ccc(CNC(=S)NC(=O)c2ccco2)cc1`, the inhibition was 93.5% (active).

For `Cc1c(Cl)c([N+](=O)[O-])nn1Cc1ccc(C(=O)N/N=C\c2cc(Cl)ccc2O)o1`, the inhibition is 92.8% (active).

Regarding `Cc1cccc(NC(=O)CCN2CC(C)CC(C)C2)c1` (configuration not stated), the inhibition is 15.6% (inactive).

As for `CC(=O)Nc1cc(-c2cccc(CO)c2)cn2c(-c3cccc(C(F)(F)F)c3)cnc12`, the inhibition was 10.6% (inactive).

Consider `O=C(Nc1nnc(-c2ccc(F)cc2)s1)c1c(F)cccc1Cl`, for which the inhibition is -31.5% (inactive).

For the compound `Cc1ccsc1C(=O)N[C@@H](C)c1nnc2ccccn12`, the inhibition is 1.01% (inactive).

Take `C/C(=N\NC(=O)C1(C)CC1(Br)Br)c1ccc(C)cc1C` (configuration not stated): the inhibition is 8.35% (inactive).

Turning to `CCOC(=O)c1cnc(-n2nc(C)cc2C)nc1NNc1cc(C)nc(-c2ccccc2)n1`, the inhibition is 92.1% (active).

Consider `Cc1ccc(/C=N/NC(=O)C2=NNC(c3ccccc3)(c3ccccc3)C2)c(O)c1`, for which the inhibition was 88.2% (active).

For `CCNc1nc(NCC)nc(N(C)n2cnnc2)n1`, the inhibition was 4.63% (inactive).

Consider `COC(=O)C1CCN(C(=O)NC2CC(=O)N(c3ccc4c(c3)OCCO4)C2)CC1` (configuration not stated), for which the inhibition is -6.55% (inactive).

As to `Cc1ccc(-c2nn(-c3ccc(F)cc3)cc2C(=O)NCC(c2cccs2)N2CCOCC2)cc1` (configuration not stated), the inhibition is 13.6% (inactive).

On to `COc1ccc2cc(C3=CC(=O)C[C@H](c4ccc5c(c4)OCO5)C3)ccc2c1`, for which the inhibition was -45.2% (inactive).

Take `Cn1c2c(c(=O)n(C)c1=O)C1c3ccccc3OCC1C(C)(C)O2` (configuration not stated): the inhibition is -0.463% (inactive).

As for `CCCCC(=O)NC(c1ccc(OC)c(OC)c1)c1ccc2cccnc2c1O` (configuration not stated), the inhibition was 87.9% (active).

On to `CCOC(=O)/C(=N\Nc1ccccc1[N+](=O)[O-])c1csc(Nc2ccccc2)n1`, for which the inhibition was -7.96% (inactive).

`O=S1(=O)CC(N2CCN(c3ccccn3)CC2)CN1Cc1ccc(F)cc1` (configuration not stated): the inhibition was 11.2% (inactive).

In the case of `O=C1C=C(c2ccnc3cc(Cl)ccc23)C[C@@H](c2ccc3c(c2)OCO3)C1`, the inhibition is 85.5% (active).

With `CC(=O)Nc1ccc(NC(=O)CC2CCCC2)cc1`, the inhibition was -25.4% (inactive).

In the case of `O=C(OC12CC3CC(CC(C3)C1)C2)c1ccc(NCc2cc(O)ccc2O)cc1`, the inhibition was 98.1% (active).

Turning to `CN(CCO)S(=O)(=O)c1ccc2c(c1)C(=O)c1cc(S(=O)(=O)N(C)CCO)ccc1-2`, the inhibition is 16.6% (inactive).

Regarding `Cc1ccccc1NC(=O)Cc1nc(COC(=O)C(C)(C)Oc2ccc(Cl)cc2)cs1`, the inhibition was -2.77% (inactive).

Consider `Nc1nonc1-n1nnc(C(=O)N/N=C/c2cc(Br)ccc2O)c1CSC1=NCCS1`, for which the inhibition is 94% (active).

On to `C[C@@H]1C[C@@H]2O[C@H]2/C=C\C=C\C(=O)Cc2c(Cl)c(O)cc(O)c2C(=O)O1`, for which the inhibition was 86.9% (active).

As to `c1ccc(-c2nccc(-c3ccc(-n4cnc5ccccc54)cc3)n2)nc1`, the inhibition is 11.2% (inactive).

`O=C(CSC1=NS(=O)(=O)c2cc(F)ccc2N1)Nc1ccccc1F`: the inhibition is -17.3% (inactive).

Consider `O=C(C=CC(=O)Nc1ccc(F)cc1F)Nc1ccc(F)cc1F`, for which the inhibition was 12.7% (inactive).

In the case of `Cc1c(Br)c([N+](=O)[O-])nn1CC(=O)Nc1sc2c(c1C(=O)OC(C)C)CCC(C)C2` (configuration not stated), the inhibition is -5.32% (inactive).

Regarding `C/C=C(/C)C(=O)OC1Cc2c(ccc3ccc(=O)oc23)OC1(C)C` (configuration not stated), the inhibition was 17.3% (inactive).

With `COc1cccc(/C=N/Nc2cc(C)nc(-c3ccccc3O)n2)c1O`, the inhibition was 86.9% (active).

For `COc1ccc(NC(=O)CCCOc2ccc(C(C)=O)cc2)cc1S(=O)(=O)N1CCCCC1`, the inhibition is 42.4% (inactive).

Turning to `Cc1ccccc1N1CCN(CCCN2C(=O)C3CCCCN3C2=O)CC1` (configuration not stated), the inhibition was 2.03% (inactive).

Regarding `COC(=O)C1C(=O)c2c([nH]c(C(=O)OCCSC)c2C)CC1C` (configuration not stated), the inhibition was -58.5% (inactive).

Regarding `C=CCn1c(C)cc(C2=NNC(=NCC)SC2)c1C`, the inhibition is 91% (active).

`Cc1noc(C)c1COC(=O)Cn1c(C)nc2ccccc21`: the inhibition is 6.2% (inactive).

For `COc1ccccc1NC(=O)CSc1nnc(Cc2cccn2C)n1-c1ccc(F)cc1`, the inhibition is 17% (inactive).

As to `COc1cc(CNc2ncnc3c2ncn3[C@H]2CN(Cc3cccs3)C[C@@H](CO)O2)cc(OC)c1OC`, the inhibition was -5.77% (inactive).

As to `COc1ccc(-c2csc3ncnc(N4CCN(S(=O)(=O)c5ccccc5C#N)CC4)c23)cc1`, the inhibition is -3.1% (inactive).

As for `COc1ccc(/C=C/C(=O)c2c(O)cc(OC)cc2OC)cc1`, the inhibition is -43.5% (inactive).

Consider `Fc1cccc(Cc2c(-c3ccc(Cl)cc3)nc3ccc(Cl)cn23)c1`, for which the inhibition is -13.4% (inactive).

Consider `CC1(C(=O)NS(=O)(=O)Cc2cccc(Cl)c2)CCN1C(=O)Cc1ccc(Cl)cc1Cl` (configuration not stated), for which the inhibition was 18.9% (inactive).

As for `COc1ccc(CN2CCCC(CNC(=O)c3ccc(F)cc3)C2)cc1OC` (configuration not stated), the inhibition is 3.62% (inactive).

In the case of `Cc1ccccc1NC(=O)Cn1cc(C(=O)C2CC2)c2ccccc21`, the inhibition was 8.79% (inactive).

`COc1cc(NC(=O)C2=C(C)OCCS2)c(Cl)cc1C(=O)NCCCN1CCCC(C)C1` (configuration not stated): the inhibition was -6.28% (inactive).

`Cc1csc(NC(=O)CSc2nc(=O)cc(N)n2-c2ccc(F)cc2)n1`: the inhibition is -11% (inactive).

`CC1=C(C(=O)N2CCOCC2)CC(CC(=O)NCc2ccco2)C(=O)N1Cc1ccc(F)cc1` (configuration not stated): the inhibition was -16.3% (inactive).

Regarding `CC1CCC(N2CC(=O)N(Cc3ccc4c(c3)OCO4)C(c3ccc(F)cc3)C2=O)CC1` (configuration not stated), the inhibition is 7.77% (inactive).

Regarding `COc1ccccc1C(=O)NC(=S)Nc1ccc(N2CCOCC2)cc1`, the inhibition is -4.89% (inactive).

Consider `COc1ccc(C(c2nnnn2C2CCCC2)N2CCN(C/C=C/c3ccccc3)CC2)cc1` (configuration not stated), for which the inhibition is 16.4% (inactive).

As for `COc1ccc(SCc2noc(C(=O)NCC3CCCO3)c2C(=O)O)cc1` (configuration not stated), the inhibition was 5.13% (inactive).

For the compound `O=C(CCl)Nc1cccc(CP(=O)(c2ccccc2)c2ccccc2)c1`, the inhibition was -0.336% (inactive).

The record behind these values is PubChem BioAssay AID588674 (Broad Institute, 2011).
